# The list is not random: actives were taken first. Their share in the collection is about 2.6%.
# LGR2 inh = inhibitors of bursicon-induced Drosophila LGR2 receptor cAMP signaling; HEK293 LGR2, CRE-luciferase, bursicon-stimulated, 4 h; inhibition, % at 9.99 µM; hit rate 0.35% among 380,000;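 active means drop in luminescence signal, shown as inhibition above about 50% in the replicate tests, limit read from the data, passing the limit was not always enough; inconclusive means probably only some replicates passing the limit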;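 further: agonist challenge used bursicon conditioned medium at about half maximal strength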
# TROY signal inh = TROY signaling inhibition. hit rate 0.98% among 360,000. inhibition, % at 10 µM. Q293 LMP1-TROYcd NF-kB luciferase reporter, 4 h. AID 1347056;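 active means compounds whose plate-normalised and pattern-corrected inhibition of the luciferase reporter signal at the single screening dose is 50% or more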
# EWS-Fli block = blocks EWS/Fli oncoprotein-driven transcription; A673 NR0B1-luciferase reporter, viability-normalised; inhibition, % at 12.6 µM; hit rate 0.67% among 350,000; AID 651661;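 active means mean inhibition of at least 50% after viability correction, with every replicate also passing that limit; inconclusive means mean reaches 50% but only one of two replicates passes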;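 further: firefly luciferase signal divided by Alamar Blue viability fluorescence both relative to DMSO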
# CF NFkB inh = inhibitors of cystic fibrosis induced NF-kB | KKLEB NF-kB-GFP reporter, PAF-induced, GFP fluorescence overnight | inhibition, % at 5 µM | AID 588850 | hit rate 0.86% among 360,000;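 active means at least 50% inhibition at 5 µM, scaled per plate between neutral and stimulator controls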;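 further: PAF is a Pseudomonas aeruginosa culture filtrate used as stimulus; plate controls were PAF-stimulated DMSO wells for no effect and unstimulated DMSO wells for full effect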
# TWEAK-Fn14 inh = inhibitors of TWEAK-Fn14 interaction signaling; hit rate 2% among 360,000; inhibition, % at 10 µM; TWEAK-stimulated Fn14 reporter cells, luciferase luminescence, 8 h; in the data active means inhibition above about 50%
# KKLEB tox = reduces viability of KKLEB cystic fibrosis airway cells; KKLEB CF airway cells viability, ATPlite luminescence, overnight; active compounds read low; cells stimulated with P. aeruginosa culture filtrate; activity change (cytotoxicity), % at 5 µM; hit rate 0.36% among 360,000;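 active means corrected activity change at or below -50% at 5 µM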
# CF NFkB conf = CF NF-kB inhibition confirmation, single concentration; shares compounds with CF NFkB inh; KKLEB CF airway cells, PAF-induced NF-kB-GFP fluorescence, overnight; inhibition, % at 5 µM; hit rate 64% among 1,300; AID 602472; in the data active means inhibition above about 40%;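 further: stimulus PAF is a Pseudomonas aeruginosa filtrate and not platelet activating factor; plate controls were DMSO wells with stimulus for no effect and unstimulated DMSO wells for full effect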
# * = called active by the depositor; ? = inconclusive; nt = not tested or not shown.
SMILES,LGR2 inh,TROY signal inh,EWS-Fli block,CF NFkB inh,TWEAK-Fn14 inh,KKLEB tox,CF NFkB conf
C[C@H](CO)N1C[C@H](C)[C@H](CN(C)Cc2ccccc2)Oc2ncc(C3=CCCCC3)cc2C1=O,2,nt,4,nt,nt,nt,nt
O=C(CCC1COc2ccccc2O1)Nc1ccc(Cl)cn1 (stereo unspecified),nt,-8,nt,60*,3,-14,48*
Cc1ccc(-c2n[nH]c(=S)n2/N=C/c2ccncc2)cc1,-1,27,-9,56*,72*,-17,85*
CC(=O)OCC(=O)C1(O)CCC2C3CCC4CC(O)CCC4(C)C3C(=O)CC21C (stereo unspecified),3,-33,-4,-21,9,10,nt
O=C(c1ccc(S(=O)(=O)N2CCCC2)cc1)N1CCCCCC1,-2,3,4,-14,3,18,nt
CC1(C)OC2CC3C4CC(F)C5=CC(=O)C=CC5(C)C4(F)C(O)CC3(C)C2(C(=O)CO)O1 (stereo unspecified),0,6,-8,75*,-14,40,21
Cc1csc2c(N3CCN(C(=S)Nc4ccc(C(F)(F)F)cc4)CC3)ncnc12,18,7,9,2,26,-3,nt
CC(C)N=C(NS(=O)(=O)c1ccccc1)C(Cl)(Cl)Cl,62*,77*,48,60*,101*,-19,45*
CC(C)C[C@@H](CN1CCCC1CN1C(=S)NC[C@@H]1Cc1ccc(O)cc1)N1C[C@H](Cc2ccc(O)cc2)N(CC2CCCCC2)C1=S (stereo partly specified),1,17,11,59*,56*,-18,60*
Clc1ccc(-n2nnc(-c3nccs3)n2)cc1Cl,-55,-17,-48,-30,20,-2,nt
CS(=O)(=O)N1CC(=O)N2[C@H](C1)[C@H](c1ccc(C#CCC3CCCC3)cc1)[C@@H]2CO,-7,nt,-13,nt,nt,nt,nt
CCC(=O)N1[C@H](CO)[C@H](c2ccc(C3=CCCC3)cc2)[C@H]1CNC1CCCC1,-5,nt,nt,nt,nt,nt,nt
N#Cc1cc2nc(O)c(O)nc2cc1[N+](=O)[O-],nt,-13,-7,-4,14,10,nt
C[C@@]12CCC=C[C@H]1[C@H](c1ccc(C(F)(F)F)cc1)N(Cc1ccccc1)C2=O,18,-14,13,58*,-18,-14,39
O=C(O)c1ccc2oc(=O)c(S(=O)(=O)c3ccc(F)cc3)cc2c1,6,-9,2,6,18,-9,nt
N#Cc1c(NC(=O)c2ccccc2)sc2c1CCCCC2,nt,1,nt,2,38,-15,nt
O=C(N[C@@H]1CC[C@H](CCNS(=O)(=O)c2cccc(Cl)c2)O[C@H]1CO)c1ccncc1,10,nt,-2,nt,nt,nt,nt
O=C1CCC(N2C(=O)c3ccccc3C2=O)C(=O)N1 (stereo unspecified),-12,-7,-3,76*,-5,18,12
Cc1ccc(C(=O)NCC(=O)Nc2ccc3c(c2)OCCO3)cc1,5,-26,-23,-18,-6,-8,nt
COc1ccccc1NC(=O)N[C@H]1CC[C@@H](CC(=O)NCc2ccc(Cl)c(Cl)c2)O[C@@H]1CO,4,nt,nt,nt,nt,nt,nt
Cc1ccc(-c2csc3ncnc(NCCN4CCOCC4)c23)cc1,nt,18,nt,58*,42,-23,47*
Cc1cccc(NC(=O)c2nc[nH]c2C(=O)NCCCCNC(=O)c2[nH]cnc2C(=O)Nc2cccc(C)c2)c1,-12,5,22,56*,34,-39,33
CCCNC(=O)COC(=O)c1ccccc1C(=O)c1ccc(Cl)c([N+](=O)[O-])c1,106*,67*,55*,101*,99*,-31,109*
Cc1cc(C)c2c(N)c(C(=O)c3ccccc3Cl)sc2n1,7,17,1,11,11,-7,nt
CCc1noc2cc(-c3ccccc3)n(C)c(=O)c12,-49,nt,-74,nt,nt,nt,nt
SMILES,LGR2 inh,TROY signal inh,EWS-Fli block,CF NFkB inh,TWEAK-Fn14 inh,KKLEB tox,CF NFkB conf
NC(=O)c1sc2nccc(Nc3ccccc3)c2c1N,nt,-6,nt,73*,5,4,73*
C#CCN(C[C@@H]1[C@@H](OC(=O)NCc2ccco2)[C@@H](OC(=O)NCc2ccco2)Cn2c(=O)ccc(=O)n21)S(=O)(=O)c1ccc(C)cc1,?,18,26,66*,38,-21,52*
CCC(=O)OC1(C(=O)CCl)[C@@H](C)C[C@H]2[C@@H]3CCC4=CC(=O)C=C[C@]4(C)[C@@]3(F)[C@@H](O)C[C@@]21C (stereo partly specified),-7,17,-9,76*,4,-7,18
O=S(=O)(CC(CN1CCCC1)N1CCCC1)c1ccc2ccccc2c1 (stereo unspecified),nt,15,nt,62*,13,-31,86*
FC(F)(F)c1nc2ccccc2n2c(-c3ccc(Cl)cc3Cl)nnc12,nt,11,nt,16,-2,-4,nt
O=C(C[C@@H]1C[C@@H]2c3cc(NC(=O)c4ccc5c(c4)OCO5)ccc3O[C@@H]2[C@@H](CO)O1)NC1CCCC1,8,nt,-8,nt,nt,nt,nt
COc1ccc(NC(=O)Nc2nnc(-c3ccco3)s2)cc1,-35,-21,-102,-12,-32,10,nt
Cc1cc(C(=O)Nc2cccc3c2O[C@@H](CN(C)Cc2ccc(C(F)(F)F)cc2)[C@@H](C)CN([C@@H](C)CO)C3=O)n(C)n1,-13,nt,17,nt,nt,nt,nt
COc1ccc(S(=O)(=O)N(C)C[C@H]2Oc3c(NS(=O)(=O)c4ccc(C)cc4)cccc3C(=O)N([C@H](C)CO)C[C@@H]2C)cc1,-6,nt,nt,nt,nt,nt,nt
CCC(=O)N1[C@H](C(=O)Nc2nccs2)[C@@H](CO)[C@@H]2Cn3c(ccc(C4=CCCCC4)c3=O)[C@@H]21,-2,nt,-7,nt,nt,nt,nt
CCOC(=O)/C=c1/s/c(=C\c2c(OC)ccc3ccccc23)c(=O)n1CC(=O)NCC1CCCO1 (stereo unspecified),6,13,41,54*,34,-33,65*
O=C(C#Cc1ccccc1)c1ccccc1,33,37,70*,99*,76*,-28,44*
CCC(=O)N1CC2(C1)CN(C(=O)Cc1ccccc1)[C@H](CO)c1c2c2ccc(OC)cc2n1C,2,nt,1,nt,nt,nt,nt
Oc1ccc(C[C@H]2CN([C@@H](Cc3ccc(O)cc3)CN3CCC[C@@H]3CN3C(=S)NC[C@@H]3Cc3ccccc3)C(=S)N2CC2CCCCCC2)cc1,8,-12,34,58*,61*,-36,20
O=C(C=Cc1ccccc1O)c1ccccc1O,-43,8,-1,71*,62*,-45,13
CC(=O)Nc1cccc(-c2ccnc3c2CC(C(=O)NCc2cccc(Cl)c2)O3)c1 (stereo unspecified),3,21,63*,-32,30,-6,nt
COc1ccc(CN(C(=O)Cc2cccs2)C(C(=O)NC2CCCC2)c2ccncc2)cc1 (stereo unspecified),10,-12,nt,1,9,-5,nt

# Compound activity: PubChem BioAssay, several laboratories
